Measurements taken from PubChem BioAssay (NCATS).
Results filed as inconclusive are left out. Active and inactive are the calls of the source. Unless noted, calls follow the shape of the dose curve; as a rule, active = well fitted curve in the direction sought with a large enough effect; inconclusive = small, poorly fitted or top-dose-only effect, or another doubt; inactive = no such curve, though single readings can be large; an effect the other way counts as inactive or inconclusive.

Tests used:
[1] = biological target: Ferritin light chain (Equus caballus) (UniProt P02791); test: qHTS Validation Assay for Identification of Novel General Anesthetics (AID 2323); also: potency is read from the fitted curve at half-maximal effect
Sequence of Ferritin light chain (Equus caballus) (P02791 2-175 limits assumed): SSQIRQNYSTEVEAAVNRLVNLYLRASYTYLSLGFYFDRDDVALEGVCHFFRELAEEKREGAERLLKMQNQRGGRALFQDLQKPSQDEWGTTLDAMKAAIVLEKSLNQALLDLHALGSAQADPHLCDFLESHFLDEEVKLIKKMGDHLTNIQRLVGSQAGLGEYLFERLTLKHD
In short: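 Competitive displacement of the profluorescent anesthetic 1-AMA (50% saturated, PBS) from 10 uM apoferritin, 10 min, room temperature. Activity is normalized 380/535 nm fluorescence; concentration-response fitted with a four-parameter Hill equation.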

[2] = biological target: ATP-dependent DNA helicase Q1 (Homo sapiens) (UniProt P46063); test: qHTS Validation Assay for Inhibitors of RecQ-Like Dna Helicase 1 (RECQ1) (AID 2353); also: potency is read from the fitted curve at half-maximal effect
Sequence of ATP-dependent DNA helicase Q1 (Homo sapiens) (P46063 whole entry, looked up): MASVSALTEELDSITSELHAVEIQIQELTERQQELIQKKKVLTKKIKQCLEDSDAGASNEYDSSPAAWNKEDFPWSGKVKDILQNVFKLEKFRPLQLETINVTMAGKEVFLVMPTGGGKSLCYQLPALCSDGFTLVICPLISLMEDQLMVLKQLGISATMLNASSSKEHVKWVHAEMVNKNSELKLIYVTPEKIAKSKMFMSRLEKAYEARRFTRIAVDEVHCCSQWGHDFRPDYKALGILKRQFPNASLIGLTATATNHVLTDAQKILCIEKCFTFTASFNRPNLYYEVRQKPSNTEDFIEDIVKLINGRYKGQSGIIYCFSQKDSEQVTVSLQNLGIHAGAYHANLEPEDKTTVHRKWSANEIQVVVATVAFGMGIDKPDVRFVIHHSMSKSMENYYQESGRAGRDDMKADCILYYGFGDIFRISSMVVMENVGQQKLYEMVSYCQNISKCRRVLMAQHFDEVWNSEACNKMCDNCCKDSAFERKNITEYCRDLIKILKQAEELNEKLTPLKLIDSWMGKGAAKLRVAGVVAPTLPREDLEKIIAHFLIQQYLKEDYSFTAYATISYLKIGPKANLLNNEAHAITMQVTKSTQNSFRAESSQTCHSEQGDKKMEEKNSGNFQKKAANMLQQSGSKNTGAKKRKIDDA
In short: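 50 nM RECQ1T1 preincubated 15 min with compound in Tris pH 8.0 buffer with MgCl2, DTT, Tween-20 and 2.5 ug/ml poly(dI-dC); started with 200 nM TAMRA/BHQ-2 forked duplex and 2 mM ATP. Unwinding read as fluorescence (525/598 nm), two reads 2 h apart.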

[3] = biological target: RecQ-like DNA helicase BLM (Homo sapiens) (UniProt P54132); test: qHTS Validation Assay for Inhibitors of Bloom's syndrome helicase (BLM) (AID 2364); also: potency is read from the fitted curve at half-maximal effect
Sequence of RecQ-like DNA helicase BLM (Homo sapiens) (P54132 whole entry, looked up): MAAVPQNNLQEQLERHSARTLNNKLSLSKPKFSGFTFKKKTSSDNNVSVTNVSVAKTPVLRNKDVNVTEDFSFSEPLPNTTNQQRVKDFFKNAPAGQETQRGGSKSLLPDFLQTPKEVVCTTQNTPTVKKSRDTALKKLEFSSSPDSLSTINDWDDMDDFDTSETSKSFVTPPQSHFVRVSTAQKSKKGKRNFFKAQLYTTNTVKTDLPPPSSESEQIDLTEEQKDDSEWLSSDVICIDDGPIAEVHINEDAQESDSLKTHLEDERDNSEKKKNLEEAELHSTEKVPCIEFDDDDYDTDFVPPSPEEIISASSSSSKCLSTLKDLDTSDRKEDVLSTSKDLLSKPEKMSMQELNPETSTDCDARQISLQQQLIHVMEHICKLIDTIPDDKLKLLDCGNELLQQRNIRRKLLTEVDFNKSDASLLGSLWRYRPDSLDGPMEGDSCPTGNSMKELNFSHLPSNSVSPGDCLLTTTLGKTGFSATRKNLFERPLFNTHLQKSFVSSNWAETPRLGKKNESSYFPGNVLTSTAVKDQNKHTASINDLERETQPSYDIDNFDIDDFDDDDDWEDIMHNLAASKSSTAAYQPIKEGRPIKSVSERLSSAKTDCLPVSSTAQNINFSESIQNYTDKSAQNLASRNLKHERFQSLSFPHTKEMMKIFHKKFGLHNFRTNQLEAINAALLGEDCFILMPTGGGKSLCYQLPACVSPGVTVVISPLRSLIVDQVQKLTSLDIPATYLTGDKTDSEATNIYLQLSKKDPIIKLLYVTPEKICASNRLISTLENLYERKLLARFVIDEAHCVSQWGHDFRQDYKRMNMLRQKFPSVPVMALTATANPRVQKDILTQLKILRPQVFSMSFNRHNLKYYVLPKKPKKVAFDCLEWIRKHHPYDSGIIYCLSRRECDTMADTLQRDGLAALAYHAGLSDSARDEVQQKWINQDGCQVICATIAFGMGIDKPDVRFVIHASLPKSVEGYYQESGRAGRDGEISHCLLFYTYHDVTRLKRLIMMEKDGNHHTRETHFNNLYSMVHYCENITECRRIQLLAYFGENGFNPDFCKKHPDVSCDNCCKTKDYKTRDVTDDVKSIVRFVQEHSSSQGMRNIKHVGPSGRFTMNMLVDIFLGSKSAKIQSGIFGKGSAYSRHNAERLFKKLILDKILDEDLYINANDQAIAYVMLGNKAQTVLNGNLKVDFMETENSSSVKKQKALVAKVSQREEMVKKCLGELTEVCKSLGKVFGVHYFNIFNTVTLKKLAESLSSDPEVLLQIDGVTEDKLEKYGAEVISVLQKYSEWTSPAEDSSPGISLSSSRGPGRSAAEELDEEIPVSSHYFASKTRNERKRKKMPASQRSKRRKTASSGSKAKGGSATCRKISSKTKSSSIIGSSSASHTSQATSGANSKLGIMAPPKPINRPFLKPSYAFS
In short: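 50 nM BLM preincubated 15 min at room temperature with compound in pH 8.0 Tris buffer containing 2.5 ug/ml poly(dI-dC); started with 200 nM TAMRA/BHQ-2 forked duplex and 2 mM ATP (final). Unwinding read as TAMRA fluorescence increase, two reads 2 h apart.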

[4] = Cytometric Cell-Based qHTS for Inhibitors of the mTORC1 Signaling Pathway in MEF (Tsc2-/-, p53-/-) Cells (AID 2660);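 also: percent of cells above a phospho-rpS6 to PI ratio cutoff in each well; series mostly up to about 38 µM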
In short: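 Immunofluorescence qHTS of rpS6 Ser235/236 phosphorylation: MEFs (Tsc2-/-, p53-/-) treated 24 h, 37 C, in DMEM + 10% FBS. Alexa-488 signal normalized to PI count, referenced to rapamycin (7.5 nM) and DMSO; PI cell number recorded for viability.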

[5] = High Content Imaging Cell-Based qHTS for Inhibitors of the mTORC1 Signaling Pathway in MEF (Tsc2-/-, p53-/-) Cells (AID 2666);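 also: percent of cells scored positive for phospho-rpS6 Ser235/236 immunostaining by imaging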
In short: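 Phospho-rpS6 (Ser235/236) immunofluorescence, normalized and scored as % positive cells using rapamycin and DMSO controls, was read in empty-vector Tsc2-/-, p53-/- MEFs after 24 h compound exposure at 37 C; propidium iodide counted cells.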

[6] = High Content Imaging Cell-Based qHTS for Inhibitors of the mTORC1 Signaling Pathway in MEF Cells (AID 2667);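 also: Tsc2-/- p53-/- MEFs stably re-expressing wild-type Tsc2 exposed 24 h; series mostly up to about 38 µM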
In short: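 WT MEFs (Tsc2-/-, p53-/- re-expressing Tsc2), in DMEM + 10% FBS, were treated with compound for 24 h at 37 C. Cells were then fixed and stained for phospho-rpS6 Ser235/236 with propidium iodide as cell count. Values are % positive cells, with thresholds set against rapamycin-treated cells.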

[7] = Validation screen for small molecules that induce DNA re-replication in MCF 10A normal breast cells (AID 463097); also: nearly all actives have a fitted effect of over 60% in size
In short: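 Read-out is Hoechst total nuclear intensity by fluorescence scanning imager, flagging increased high-DNA-content nuclei. Compounds were incubated with MCF 10A cells for 48 hr (37 C, 5% CO2) before 40 min staining.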

[8] = biological target: Ubiquitin carboxyl-terminal hydrolase 2 (Homo sapiens) (UniProt O75604); test: qHTS Validation Assay for Inhibitors of Ubiquitin-specific Protease USP2a Using CHOP2 as the Reporter (AID 463106)
Sequence of Ubiquitin carboxyl-terminal hydrolase 2 (Homo sapiens) (O75604 whole entry, looked up): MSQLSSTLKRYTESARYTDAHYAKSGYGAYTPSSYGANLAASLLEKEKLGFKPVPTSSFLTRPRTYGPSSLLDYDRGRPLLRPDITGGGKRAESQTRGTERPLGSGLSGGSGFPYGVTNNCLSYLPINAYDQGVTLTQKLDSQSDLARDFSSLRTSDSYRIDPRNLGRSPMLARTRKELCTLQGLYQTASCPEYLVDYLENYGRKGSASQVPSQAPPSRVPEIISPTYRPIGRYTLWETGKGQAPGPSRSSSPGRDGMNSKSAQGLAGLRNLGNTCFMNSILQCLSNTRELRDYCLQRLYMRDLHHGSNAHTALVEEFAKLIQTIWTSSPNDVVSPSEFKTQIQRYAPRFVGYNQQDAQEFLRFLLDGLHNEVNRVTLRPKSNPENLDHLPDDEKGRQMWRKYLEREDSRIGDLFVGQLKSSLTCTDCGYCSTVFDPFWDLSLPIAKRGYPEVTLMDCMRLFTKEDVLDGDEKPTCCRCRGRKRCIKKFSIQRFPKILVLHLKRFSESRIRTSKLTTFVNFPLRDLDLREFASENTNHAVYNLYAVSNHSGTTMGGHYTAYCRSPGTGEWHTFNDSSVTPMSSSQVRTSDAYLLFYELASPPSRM
In short: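 USP2 core (10 nM final) was preincubated with compound 30 min at RT in pH 8.0 Tris/CaCl2/beta-ME/CHAPS buffer. Ub-CHOP2 and reporter substrate (25 nM final each) were then added, with fluorescence (Ex 485/Em 531) read after 60 min. Data were normalized to NEM full inhibition and fitted to concentration-response curves.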

[9] = qHTS Assay for Identification of Small Molecule Inducers of Hypoxia Response (AID 2120; active = well fitted curve in the direction sought with a large enough effect in the signal ratio, with a control signal flat, not every such curve was filed as active; the % refers to the signal ratio)
In short: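 HRE-beta-lactamase reporter in CellSensor HRE-bla ME-180 cells, 2500 cells/well in Opti-MEM with 0.5% dialyzed FBS; compounds tested as titration series, 17 h at 37 degrees C. CCF4 substrate 2.5 h at room temperature; AC50 from 460/530 nm ratio.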

[10] = Cytometry Cell-Based qHTS for Inhibitors of the mTORC1 Signaling Pathway in MEF cells (AID 2668);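 also: Tsc2-/- p53-/- mouse embryonic fibroblasts stably re-expressing wild-type Tsc2; percent cells positive for phospho-rpS6 Ser235/236 relative to propidium iodide stain; series mostly up to about 38 µM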
In short: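 Phospho-rpS6 (Ser235/236) immunofluorescence over PI signal, scored as % positive cells using thresholds from 7.5 nM rapamycin and DMSO wells, after 24 h compound exposure of WT-Tsc2-rescued Tsc2-/-, p53-/- MEFs. PI cell count recorded for viability.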

Measured: Potency

CN1CCC(=C2c3ccccc3C=Cc3ccccc32)CC1
not listed: [9] | [10]
inactive: all other assays above

Cc1ccc(-c2cc(C(F)(F)F)nn2-c2ccc(S(N)(=O)=O)cc2)cc1
inactive: [9]

O=C1c2c(O)ccc(O)c2C(=O)c2c(NCCNCCO)ccc(NCCNCCO)c21
inactive: [4] | [5] | [6] | [7]
active: [1] 17.8 µM | [2] 3.16 µM | [3] 20 µM

CCC1(c2ccccc2)C(=O)NCNC1=O
not listed: [6] | [9] | [10]
inactive: all other assays above

O=c1[nH]cc(F)c(=O)[nH]1
not listed: [6] | [9] | [10]
inactive: all other assays above

COc1ccc(CCN(C)CCCC(C#N)(c2ccc(OC)c(OC)c2)C(C)C)cc1OC (stereo not drawn)
inactive: [1] | [2] | [3] | [4] | [5] | [7]

CN1CCC(=C2c3ccccc3CC(=O)c3sccc32)CC1
not listed: [9] | [10]
inactive: all other assays above

Cn1cnc2c1c(=O)[nH]c(=O)n2C
not listed: [6] | [9] | [10]
inactive: all other assays above

O=C(c1ccc(F)cc1)C1CCN(CCn2c(=O)[nH]c3ccccc3c2=O)CC1
not listed: [9] | [10]
inactive: all other assays above

CC(COc1ccccc1)N(CCCl)Cc1ccccc1 (stereo not drawn)
not listed: [9] | [10]
inactive: all other assays above

NC(=O)OCC(COC(N)=O)c1ccccc1
not listed: [6] | [9] | [10]
inactive: all other assays above

CNCCCC12CCC(c3ccccc31)c1ccccc12
inactive: [1] | [2] | [3] | [5] | [7] | [8]

Nc1nnc(-c2cccc(Cl)c2Cl)c(N)n1
not listed: [3] | [6] | [9]
inactive: all other assays above

COc1ccccc1N1CCN(CC(O)COc2cccc3ccccc23)CC1 (stereo not drawn)
inactive: [1] | [2] | [3] | [5] | [8]

CN1CCN2c3ccccc3Cc3ccccc3C2C1 (stereo not drawn)
not listed: [3] | [6] | [9]
inactive: all other assays above

Cc1ccccc1N1C(=O)c2cc(S(N)(=O)=O)c(Cl)cc2NC1C (stereo not drawn)
not listed: [3] | [9] | [10]
inactive: all other assays above

Nc1nc2c(ncn2COC(CO)CO)c(=O)[nH]1
not listed: [3] | [9]
inactive: all other assays above

Cc1cn([C@H]2C=C[C@@H](CO)O2)c(=O)[nH]c1=O
not listed: [3] | [9]
inactive: all other assays above

CC(C)(Oc1ccc(C2CC2(Cl)Cl)cc1)C(=O)O (stereo not drawn)
not listed: [3] | [9]
inactive: all other assays above

COc1nc(C)nc(Cl)c1NC1=NCCN1
inactive: [1] | [2] | [4] | [5] | [7] | [8]

CC(C)Cc1ccc(C(C)C(=O)O)cc1 (stereo not drawn)
not listed: [3] | [8] | [9]
inactive: all other assays above
